Reference: PubChem BioAssay AID624352 (Sanford-Burnham Center for Chemical Genomics, 2012)
The campaign covered roughly 360,000 compounds. About 2,600 (0.72%) were called active. The sample as a whole holds a higher share of actives than the screen did. Unmarked numbers belong to inactive results.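 The calls were made as follows: active = inhibition of the luminescence signal of 40% or more relative to plate controls, in a single-dose primary screen at 18.75 µM; inactive = the rest.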

Assay: HIF-2a reporter inhibitors, primary screen, luminescence, 786-0 RCC cells (AID 624352)
Conditions: 786-0 RCC cells HIF-2a reporter, luciferase luminescence, overnight; at 18.8 µM; stronger effect = higher value

| Compound | inhibition |
| --- | --- |
| COCC(C)n1c(C)cc(C(=O)COc2ccc(C)nc2[N+](=O)[O-])c1C (configuration not stated) | 50.6% (active) |
| O=C(CCl)Nc1ccc(Sc2ccc(NC(=O)CCl)cc2)cc1 | 58.1% (active) |
| CCN(C(=O)c1cc([N+](=O)[O-])ccc1NCc1cccnc1)c1ccccc1 | 11.9% |
| Cn1c(=O)cc(SCC(=O)N2CCN(C(=O)c3ccco3)CC2)c2ccccc21 | -11.7% |
| COc1ccccc1-c1nc(C(F)(F)F)c(OC)o1 | 4.93% |
| COc1ccc(CCNC(=O)C(=O)NCC2OCCN2S(=O)(=O)c2ccc(F)cc2)cc1OC (configuration not stated) | -5.35% |
| CCCN1C2CCCC1CC(NC(=O)NC13CC4CC(CC(C4)C1)C3)C2 (configuration not stated) | 19.4% |
| CC[C@@H](C)[C@H](NC(=O)CCc1c(C)c2cc3c4c(oc3c(C)c2oc1=O)CCCC4)C(=O)O | 56.9% (active) |
| O=C(CC12CC3CC(CC(C3)C1)C2)Nc1ccc2c(c1)COC2=O | -0.0166% |
| CCC(=O)N(Cc1cc2ccccc2[nH]c1=O)c1ccc(OC)cc1 | 20.9% |
| CC(OC(=O)c1ccccc1NCCO)C(=O)Nc1ccnn1C(C)C (configuration not stated) | 10% |
| CCN1CCC(O)(/C=C/c2ccc(C)cc2)C(C(=O)/C=C/c2ccc(C)cc2)C1 (configuration not stated) | 66.8% (active) |
| CCOc1cc(C(=O)O)ccc1OCCOc1ccccc1 | 15.8% |
| O=S(=O)(N/N=C\c1cccn1-c1ccccc1)c1ccc2ccccc2c1 | 9.64% |
| O=C1NC(Nc2nc3ccccc3s2)(C(F)(F)F)C(=O)N1C1CCCCC1 (configuration not stated) | -11.7% |
| CC(=O)Nc1ccc(NC(=O)CC2CCCC2)cc1 | -38.5% |
| Nc1cccc(OCCCCCOc2cccc(N)c2)c1 | -55.8% |
| CCN(CC(=O)NC(C)C)C(=O)CCNC(=O)c1ccc(Cl)cc1 | 14.3% |
| CN(C)CCNC(=O)c1ccc(Cl)c2cc3ccccc3nc12 | 43.6% (active) |
| COc1cc(/C=C(\C#N)C(=O)Nc2ccc3ccccc3c2)c([N+](=O)[O-])cc1OC | 17% |
| Cc1cc(Cl)c(S(=O)(=O)N(C)C)cc1OCC(N)=O | 7% |
| COc1ccccc1C(=O)Nc1nc2nc(-c3ccccc3)cc(=O)n2[nH]1 | 4.83% |
| COc1ccc(C(=O)Nc2ccccc2C(=O)N/N=C/c2ccc(O)c(OC)c2)cc1 | 69.5% (active) |

| Compound | inhibition |
| --- | --- |
| CCOc1ccc(CN2CCN(Cc3ccc4cc(F)ccc4n3)CC2CCO)cc1 (configuration not stated) | 12.7% |
| COc1cc2c(C(=O)O)c(C)n(C)c2c2ccccc12 | -195% |
| COc1ccc2c(C)c(CCC(=O)NC3CC3)c(=O)oc2c1C | -156% |
| Cc1cccc(CS(=O)(=O)c2ncc(Cl)c(C(=O)Nc3ccc(F)cc3)n2)c1 | 86.1% (active) |
| CCCC(=O)N1CCN(c2nnc(-c3ccc(C)cc3)c3ccccc23)CC1 | 12.6% |
| CC(C)(C)c1cc(C(=O)N/N=C/c2ccc([N+](=O)[O-])s2)n[nH]1 | 80.5% (active) |
| Fc1ccc2nc(-c3ccccc3)nc(SCc3nnc(-c4ccccc4)o3)c2c1 | 23.8% |
| CCOc1cc(/C=C(/C#N)c2ccc(Cl)cc2)cc(Cl)c1OCC(=O)O | 91.8% (active) |
| O=C1NC(=O)C(CCc2ccccc2)(c2ccccc2)N1 (configuration not stated) | 17.5% |
| c1ccc(-n2cccc2)c(N2CCCCC2)c1 | 13.2% |
| O=C(c1ccc2ccccc2n1)N1CCN(c2ccccc2Cl)CC1 | -107% |
| CN(C(=O)Nc1ccc(Cl)cc1)n1cnc2ccccc2c1=O | -36.5% |
| O=C(Cc1cccc2ccccc12)NNC(=O)Nc1ccc(Cl)cc1 | -196% |
| Cc1ccc(NC(=S)NC(NC(=O)Cc2cccc3ccccc23)C(Cl)(Cl)Cl)cc1 (configuration not stated) | 54.6% (active) |
| O=C(OC12CC3CC(CC(C3)C1)C2)c1ccc(NCc2cc(O)ccc2O)cc1 | 88.1% (active) |
| O=C(CCc1ccccc1)NNc1ccc(F)cc1 | 5.59% |
| O=C(CCCN1C(=O)C(c2ccccc2)Oc2cccnc21)Nc1ccccc1Br (configuration not stated) | 12.9% |
| C=CCn1c(C)cc(C2=NNC(=NCC)SC2)c1C | 92.7% (active) |
| CCCCOC(=O)CNc1nnc(SCC(=O)OCC)[nH]c1=O | 16.2% |
| O=C(COC(=O)CC1CC2CCC1C2)NC(=O)NC1CCCC1 (configuration not stated) | 11.3% |
| Cc1nnc(NC(=O)CSc2nccn2-c2cccc(C)c2C)s1 | 7.22% |
| CC(C)n1cnc2c(Nc3cccc(Cl)c3)nc(N(CCO)CCCO)nc21 | 51.3% (active) |
| O=S(=O)(NCc1ccccn1)c1ccc(Br)s1 | -3.82% |

| Compound | inhibition |
| --- | --- |
| COc1ccc(CN2CCn3ncc(C(=O)Nc4ccc(Cl)cc4Cl)c3C2=O)cc1 | 13.3% |
| N#Cc1cccc(NC(=O)COC(=O)c2ccccc2C(=O)c2ccc(Cl)c([N+](=O)[O-])c2)c1 | 94.8% (active) |
| COCCn1c(SCC(=O)Nc2nc(C)cs2)nnc1C(C)C | 9.65% |
| CC(C)Cn1cnc2c(SCc3ccc(Cl)cc3)nc(N)nc21 | -109% |
| CC(=O)Nc1cc(-c2ccccc2N(C)C)cn2c(-c3ccc(F)c(Cl)c3)cnc12 | -0.208% |
| COc1cc(OC)c(C2=NOC(C(=O)Nc3c(C)n(C)n(-c4ccccc4)c3=O)C2)cc1Cl (configuration not stated) | 11.3% |
| Cc1ccc(C)c(NC(=O)CN(C)C(=O)c2ccc3ncsc3c2)c1 | 5.94% |
| CC1CN(C(=O)COC(=O)c2cccc(NS(=O)(=O)c3ccccc3)c2)CC(C)O1 (configuration not stated) | 10.2% |
| O=C(NC1=CC(=O)c2ccccc2C1=O)c1ccccc1 | 92.9% (active) |
| CN(C)CC(C)(C)CNC(=O)c1cc(Br)cc(Br)c1O | 8.3% |
| NC(N)=Nc1nc(-c2ccccc2)c2cc(Cl)ccc2n1 | 41.9% (active) |
| CC(C)(O)C1=C[N+](=O)CC=C1 | -0.393% |
| FC(F)(F)c1nnc2c3ccccc3c(Cl)nn12 | 16.8% |
| O=C(CCCn1c(=O)oc2ccccc21)Nc1cccnc1 | 2.59% |
| CCOc1cc(/C=N/NC(=O)OC)ccc1OCCSc1ccc(Cl)cc1 | -1.68% |
| COc1ccc(-c2onc3ccc(C(C)=O)cc23)cc1 | -105% |
| CC(C)C1Nc2c(C(=O)O)cccc2C(Nc2ccccc2C(=O)O)C1(C)C (configuration not stated) | 19% |
| CC(Sc1nncn1C)C(=O)NCCC1=CCCCC1 (configuration not stated) | 1.01% |
| Cc1cccc(NC(=O)C2CCCN(C(=O)Nc3ccc(F)cc3)C2)c1C (configuration not stated) | 7.56% |
| CC1(C(=O)NS(=O)(=O)Cc2cccc(Cl)c2)CCN1C(=O)Cc1ccccc1 (configuration not stated) | 12.1% |
| CC1(C)CC2CC(C)(CN2c2ncnc3ccc(Br)cc23)C1 (configuration not stated) | 31.5% |
| O=C(NCCC(=O)N1O[C@@H]2C=C[C@H]1C2)OCC1c2ccccc2-c2ccccc21 | 3.4% |
| CC1(C(=O)NS(=O)(=O)C2CC2)CCCN(C(=O)CSc2ccccc2)C1 (configuration not stated) | 6.93% |

| Compound | inhibition |
| --- | --- |
| O=C1CCC(C(=O)OCC(=O)Nc2ccc(OC(F)F)cc2)=NN1 | -7.05% |
| O=C(Cc1ccc(Cl)cc1)NCc1nc(-c2ccccc2)no1 | 8.68% |
| O=C(CN1CCN(Cc2ccccc2)CC1)Nc1ccc(F)c(F)c1 | -1.13% |
| C=CCNC(=O)C1CC2c3ccccc3C1c1ccccc12 (configuration not stated) | 15.4% |
| Cc1ccc(-c2cc(C(=O)N/N=C/C=C/c3ccccc3)n[nH]2)o1 | -1.73% |
| CN(c1ccc(OCC(=O)NC2=NCCS2)cc1)S(=O)(=O)c1ccc(F)cc1 | 1.28% |
| Cc1ccc(-c2nn(C(C)(C)C)c3ncnc(N)c23)cc1 | 71.5% (active) |
| CCc1c(N=O)c(-c2ccccc2)n(O)[n+]1[O-] | -2.82% |
| COc1ccc(Nc2ncnc3ccc(Br)cc23)c(OC)c1 | 75.3% (active) |
| CCc1cc(=O)oc2c(C)c(OCC(=O)N3CC[C@@]4(O)CCCC[C@H]4C3)ccc12 | -4.19% |
| CCCNC(=O)c1ccccc1NC(=O)CSCc1ccc(OC)cc1 | 19% |
| CCc1cc(CNC(=O)CC2C(=O)NCCN2Cc2ccccc2C(F)(F)F)on1 (configuration not stated) | 7.76% |
| COc1ccc(S(=O)(=O)N2C[C@H]3CON(C)[C@H]3C[C@H]2c2cccc(Br)c2)cc1 | 6% |
| COc1ccc(-c2oc3ncnc(NCCCO)c3c2-c2ccc(OC)cc2)cc1 | 40.9% (active) |
| COc1cc(C(=O)OCC(=O)NC(C)CCc2ccccc2)cc(OC)c1OC (configuration not stated) | 26.2% |
| COc1ccccc1CN(C)c1nnnn1-c1ccccc1 | 15.6% |
| O=C(Nc1ccccc1C(=O)O)c1cc(S(=O)(=O)N2CCCCC2)cs1 | -9.72% |
| O=C1COc2ccc(C(=O)CSc3ccc(Br)cc3)cc2N1 | -19.3% |
| C/C(=C\c1ccccc1)C1NC(=O)c2c(sc3c2CCCC3)N1 (configuration not stated) | -140% |
| COc1ccc(-c2oc3ncn(Cc4ccco4)c(=N)c3c2-c2ccc(OC)cc2)cc1 | 8.92% |
| CC[C@]1(c2ccccc2OC)C(=O)N(C(=O)OC)N1C(=O)OC | 18.5% |
| CC(=O)Nc1c2c(nn1-c1ccc(C)cc1C)CS(=O)C2 (configuration not stated) | 4.45% |
| CCN(CC)CCOc1ccc2c(c1)C(=NNC(=O)c1ccccn1)c1cc(OCCN(CC)CC)ccc1-2 | 13.8% |
